Results reported in PubChem BioAssay AID1259421 (Broad Institute, 2018).
Where “and” joins values, the source holds several entries; their conditions need not be identical. Identical values can stand only once. The whole screen tested about 6,400 compounds, of which about 610 (9.5%) were called active. Cut-off read from the data, not from the text of the source: active = activity change below about -70%; inconclusive = no clear call, values can overlap the other calls; inactive = above that. Shown is part of a subset that was picked to be rich in actives. Where a SMILES comes first, the peptide text is derived from it.

Test: T. gondii ME49Luc in HeLa cells, luciferase assay, 72 h, no IFN-y (AID 1259421)
Conditions: hits give low values, concentration not given here
For `O=C(/C=C\n1cnc(-c2cc(C(F)(F)F)cc(C(F)(F)F)c2)n1)N1CC(F)(F)C1`, the activity change, negative = inhibition was -81.3% (active).
With `CCCCCCCCCCCCCCCCCCCCCCCCC(=O)O` the activity change, negative = inhibition was 11.5% (inactive).
With `COc1cc(NC(=O)Nc2cccc(CNC(=O)O[C@H]3CCOC3)c2)ccc1-c1cnco1` the activity change, negative = inhibition was -79.3% (active).
With `O=S1(=O)N[C@H]2CCCN2c2ccccc21` the activity change, negative = inhibition was 1.4% (inactive).
In the case of `O=C(O)c1cc2occc2[nH]1`, the activity change, negative = inhibition is reported as 12% (inactive).
For `C=C[C@@H]1C[C@]1(NC(=O)[C@@H]1C[C@@H]2CN1C(=O)[C@H](C(C)(C)C)NC(=O)O[C@@H]1C[C@H]1CCCCCc1nc3ccc(OC)cc3nc1O2)C(=O)NS(=O)(=O)C1CC1`, the activity change, negative = inhibition was 0.122% (inactive).
For `CCc1cc2c(cc1N1CCC(N3CCOCC3)CC1)C(C)(C)c1[nH]c3cc(C#N)ccc3c1C2=O`, the activity change, negative = inhibition was 16.2% (inactive).
In the case of `COc1cc(OC)cc(OC)c1`, the activity change, negative = inhibition is reported as 10% (inactive).
With `COc1ccc(C(=O)c2ccc(O)cc2)c(O)c1O` the activity change, negative = inhibition was -0.363% (inactive).
With `CCN1/C(=C/C(C)=O)Sc2ccc(OC)cc21` the activity change, negative = inhibition was 21% (inactive).
For `C=C1/C(=C\C=C2/CCC[C@]3(C)[C@@H]([C@H](C)CCCC(O)(C(F)(F)F)C(F)(F)F)CC[C@@H]23)C[C@@H](O)C[C@@H]1O`, the activity change, negative = inhibition was 7.67% (inactive).
In the case of `CCCS(=O)c1ccc2nc(NC(=O)OC)[nH]c2c1` (centres undefined), the activity change, negative = inhibition is reported as 18.9% (inactive).
With `O=c1cc(-c2ccc(O)cc2)oc2cc(O[C@@H]3O[C@H](CO)[C@@H](O)[C@H](O)[C@H]3O[C@@H]3OC[C@](O)(CO)[C@H]3O)cc(O)c12` the activity change, negative = inhibition was -2.43% (inactive).
With `Clc1ccc2c(N3CCN(CCCN4CCN(c5ccnc6cc(Cl)ccc56)CC4)CC3)ccnc2c1` the activity change, negative = inhibition was 1.21% (inactive).
For `O=C1c2ccccc2C(=O)C1c1ccccc1`, the activity change, negative = inhibition was -3.55% (inactive).
With `O=C(c1ccc(F)cc1)C1CCN(CCCCc2ccccc2)CC1` the activity change, negative = inhibition was 3.6% (inactive) and 8.67% (inactive).
For `Cc1cc(Nc2ccc(NC(=O)c3ccc(Nc4ccnc5ccccc45)cc3)cc2)nc(N)n1`, the activity change, negative = inhibition was -89.9% (active).
With `COc1c(C)c2c(c(O)c1C/C=C(\C)CCC(=O)OCCN1CCOCC1)C(=O)OC2` the activity change, negative = inhibition was -75.2% (active) and -92% (active).
For `NC(C(=O)O)[C@@H]1CC(Cl)=NO1` (some centres undefined), the activity change, negative = inhibition was -82% (active).
With `CS(=O)(=O)c1ccc(C(O)[C@H](CF)NC(=O)C(Cl)Cl)cc1` (some centres undefined) the activity change, negative = inhibition was -54.7% (inactive) and -27.8% (inactive).
For `CC1(C)C2CC[C@]3(C)C(C(=O)C=C4[C@H]5C[C@@](C)(C(=O)O)CC[C@]5(C)CC[C@]43C)[C@@]2(C)CC[C@@H]1O` (some centres undefined), the activity change, negative = inhibition was 1.01% (inactive).
In the case of `CCC(C)C(=O)O[C@H]1C[C@H](O)C=C2C=C[C@H](C)[C@H](CC[C@@H](O)C[C@@H](O)CC(=O)O)C21` (some centres undefined), the activity change, negative = inhibition is reported as 4.96% (inactive).
For `COc1cc(OC2CCN(C)CC2)ccc1Nc1ncc2c(n1)n(C1CCCC1)c(=O)n2C`, the activity change, negative = inhibition was -32% (inactive).
With `CCCCCCn1c(=O)c2c(ncn2C)n(C)c1=O` the activity change, negative = inhibition was 11.4% (inactive).
For `CCN(CC)CCNC(=O)c1c(C)[nH]c(/C=C2\C(=O)Nc3ccc(F)cc32)c1C`, the activity change, negative = inhibition was -75.8% (active).
With `NCCCCN(Cc1nc2ccccc2[nH]1)[C@H]1CCCc2cccnc21` the activity change, negative = inhibition was 25.8% (inactive).
In the case of `COc1cc2ncc(-c3ccccc3)nc2cc1OC`, the activity change, negative = inhibition is reported as -82.6% (active).
In the case of `COc1ccc2[nH]c(I)c(CCNC(C)=O)c2c1`, the activity change, negative = inhibition is reported as 14.7% (inactive) and -1.11% (inactive).
For `CC(C)(C(=O)O)c1ccc(C(=O)CCCN2CCC(OC(c3ccccc3)c3ccccc3)CC2)cc1`, the activity change, negative = inhibition was 6.98% (inactive).
With `CC(=O)OCC(=O)[C@@]1(O)[C@H](C)CC2C3CCC4=CC(=O)C=C[C@]4(C)[C@@]3(F)[C@@H](O)C[C@@]21C` (some centres undefined) the activity change, negative = inhibition was -8.27% (inactive).
In the case of `COc1cccc(OC)c1-c1cc(C(=O)NC2(C(=O)O)C3CC4CC(C3)CC2C4)nn1-c1ccc(C(=O)N(C)CCCN(C)C)cc1C(C)C` (centres undefined), the activity change, negative = inhibition is reported as -1.72% (inactive).
In the case of `CC[C@H](CO)Nc1nc(NCc2ccccc2)c2ncn(C(C)C)c2n1`, the activity change, negative = inhibition is reported as -9.71% (inactive).
For `O=C(Nc1cn[nH]c1-c1nc2ccc(CN3CCOCC3)cc2[nH]1)NC1CC1`, the activity change, negative = inhibition was -84.3% (active).
For `N[C@@H](C(=O)O)[C@@H](OCc1ccccc1)C(=O)O` (racemic), the activity change, negative = inhibition was 8.74% (inactive).
For `O=C(N/N=C/c1ccccc1O)c1ccccc1O`, the activity change, negative = inhibition was -88% (active) and -86.5% (active).
With `COC(=O)[C@H](Cc1ccccc1)NC(=O)[C@@H](N)CC(=O)O` (H-Asp-Phe-OMe) the activity change, negative = inhibition was 0.919% (inactive).
For `COc1ccc(C[C@H](NC(=O)[C@H](C)NC(=O)CN2CCOCC2)C(=O)N[C@@H](Cc2ccccc2)C(=O)[C@]2(C)CO2)cc1`, the activity change, negative = inhibition was -76% (active).
In the case of `CCOC(=O)[C@H]1O[C@@H]1C(=O)N[C@@H](CC(C)C)C(=O)NCCC(C)C`, the activity change, negative = inhibition is reported as 12.9% (inactive) and 2.41% (inactive).
For `Cc1cc(C(C)(C)CC(C)(C)C)ccc1OCCOCC[N+](C)(C)Cc1ccccc1`, the activity change, negative = inhibition was -1.86% (inactive).
